# Source: PubChem (several laboratories)
# SRC2 inh – inhibits human steroid receptor coactivator 2 | Q15596 | HEK293 GAL4-SRC2 luciferase reporter, luminescence | 0.17% of 370,000 active | inhibition, % at 9 µM;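 active = inhibition above the mean inhibition of all tested compounds plus 3 SD, set per campaign, cut at about 52% in these data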
# NR5A2 inv ag – NR5A2 inverse agonism in reporter assay; inhibition, % at 3.6 µM; 0.13% of 360,000 active; O00482; HEK293T StAR-luciferase reporter, LRH-1 transfected, 24 h;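 active = inhibition above the mean inhibition of all tested compounds plus 3 SD, cut at about 73% in these data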
# NCOA1 inh – inhibits human SRC1 coactivator | AID 588354 | inhibition, % at 3.6 µM | 0.12% of 360,000 active | Q15788 | HEK293 GAL4-SRC1 luciferase reporter, luminescence;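 active = inhibition above the campaign mean plus 3 SD, with each screening campaign given its own cutoff, cut at about 60% in these data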
# NCOA3 inh – human NCOA3 inhibition. 0.17% of 360,000 active. inhibition, % at 3.6 µM. HEK293 GAL4-SRC3 luciferase reporter, luminescence. Q9Y6Q9. AID 588352;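 active = inhibition above a per-campaign cutoff, the mean of all compounds plus 3 SD, cut at about 60% in these data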;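 also: higher means less SRC3-driven luciferase light from the GAL4 reporter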
# COUP-TFII inh – inhibitors of human COUP-TFII (NR2F2); P24468; HEK293T NGFI-A luciferase reporter, luminescence; inhibition, % at 8.6 µM; 0.7% of 370,000 active; AID 686940;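 active = inhibition above a per-plate cutoff, mean inhibition of test wells between control levels plus 3 SD, cut at about 38% in these data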;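 also: cells cotransfected with COUP-TFII expression vector driving the NGFI-A reporter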
# Gli-Sufu block – Gli-Sufu pathway antagonism | Sufu-KO-LIGHT fibroblasts, Gli luciferase reporter luminescence | inhibition, % at 5 µM | 0.74% of 340,000 active;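 active = inhibition above about 55%, limit read from the data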
# Gli antag conf – confirmation of Gli-SUFU pathway antagonists. shares compounds with Gli-Sufu block. inhibition, % at 5 µM. 40% of 2,500 active. AID 602428. Sufu-KO-LIGHT cells, Gli luciferase reporter, luminescence;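 active = mean inhibition at 5 µM reaching about 45%, limit read from the data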
# Gli cytotox – cytotoxicity counter-screen for Gli-SUFU antagonists | shares compounds with Gli-Sufu block | Sufu-KO-LIGHT cells cytotoxicity, ATP luminescence | cytotoxicity, % at 5 µM | 32% of 2,500 active | AID 651994;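 active = mean cytotoxicity at 5 µM above about 25%, limit read from the data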;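 also: cells exposed to compound overnight for roughly 16 to 18 hours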
# Wnt3a counter – inhibits Wnt3a reporter, counter-screen for Gli-SUFU antagonists | Wnt-LIGHT cells, Wnt3a-driven luciferase reporter, luminescence | 20% of 2,500 active | shares compounds with Gli-Sufu block | inhibition, % at 6.25 µM;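 active = mean inhibition above about 25%, limit read from the data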
# Hits are given with their value; – = inactive; · = no result given. Most compounds without a hit are left out; they make up all but 1.2% or so of the library.
SMILES,SRC2 inh,NR5A2 inv ag,NCOA1 inh,NCOA3 inh,COUP-TFII inh,Gli-Sufu block,Gli antag conf,Gli cytotox,Wnt3a counter
CCN(C(C)=O)c1cnc(C=NNC(N)=S)c2ccccc12,–,–,–,–,–,–,·,·,·
COc1ccc2[nH]c3c(c2c1)CCNC3=O,–,–,–,65.3,–,–,·,·,·
Cc1cc(Cl)c(S(=O)(=O)N2CCCCCC2)cc1OCC(=O)NC1CCCCC1,–,–,–,–,–,–,·,·,·
COc1cccc(C(=O)NCCN2CCOCC2)c1,–,–,–,–,–,–,·,·,·
O=C1CCN(CCc2ccccc2)CCN1[C@H](CSc1ccccc1)Cc1ccccc1,–,–,–,–,–,62,–,–,–
COc1ccc(OC)c(C(=O)NC(CC(N)=O)c2ccc(NCCN3CCCC3)c([N+](=O)[O-])c2)c1 (stereo not drawn),–,–,–,–,–,–,·,·,·
O=C(CN1C(=O)COc2ccc(S(=O)(=O)N3CCCCC3)cc21)NCc1ccc(Cl)cc1,–,–,–,–,–,59.4,–,25.1,–
Cc1c(CCOC(=O)C23CC4CC(CC(C)(C4)C2)C3)sc[n+]1Cc1ccccc1,–,–,–,–,–,–,56.5,–,–
Cc1ccccc1-n1c(=O)cc(N2CCc3ccccc32)[nH]c1=O,–,–,–,–,–,63.3,–,–,–
Cc1ccc(S(=O)(=O)Nc2ccc(NC(=O)Nc3cccc(C(F)(F)F)c3)cc2)cc1,–,–,–,–,–,–,·,·,·
CC1CCN(c2c(NCc3ccc(C(=O)N4c5ccccc5CC4C)cc3)c(=O)c2=O)CC1 (stereo not drawn),–,–,–,–,–,57,57,–,–
CCOc1cc(/C=C2/NC(=O)N(Cc3ccccc3F)C2=O)ccc1O,–,–,–,–,–,74,71,–,45
O=C(c1ccc(Cl)c(S(=O)(=O)N2CCCCCC2)c1)N1CCCC(C(F)(F)F)C1 (stereo not drawn),–,–,–,–,–,–,·,·,·
CCN(CC)c1ccc(CNc2nc3ccccc3n2CCN2CCOCC2)cc1,–,–,–,–,–,–,–,–,–
O=C(Cc1cccs1)Nc1ccc(F)c(F)c1,–,–,–,–,–,–,·,·,·
CS(=O)(=O)c1ccc(Sc2nc3ccccc3s2)c([N+](=O)[O-])c1,·,–,–,73.0,·,–,·,·,·
O=C(C(=O)N1CCN(C(=O)Cc2ccccc2)CC1)c1cccc(C(F)(F)F)c1,–,·,·,·,–,·,·,·,·
COc1cccc(-c2cc(C(F)(F)F)n3nc(N)nc3n2)c1,–,–,–,–,–,77.5,–,–,–
Nc1ncnc2c1ncn2[C@@H]1O[C@H](CO)[C@@H](O)[C@H]1O,–,–,–,–,–,–,·,·,·
O=C(O)CCCCCCCC(=O)O,–,–,–,–,–,–,·,·,·
Cc1ccc(-c2nnc(NC(=O)c3ccco3)o2)c(C)c1,–,–,–,–,–,73,–,–,–
Cc1ccc(C)c(S(=O)(=O)N2CCN(C(=O)C3CCN(c4ncnc5sc(C)c(C)c45)CC3)CC2)c1,–,–,–,–,–,73,–,–,–
O=C(Nc1ccc(Oc2ccccc2)nc1)C1CCN(Cc2ccccc2)CC1,–,–,–,–,–,65,–,–,–
COC(=O)C(CN)CN1C(=O)c2ccccc2C1=O (stereo not drawn),–,·,·,·,–,·,·,·,·
CCOc1ccc(-c2cc(C(C)=O)c3n(c2=O)CCC3)cc1,–,·,·,·,–,·,·,·,·
CC(C)NS(=O)(=O)c1ccc(OCC(=O)N2CCN(c3ccccc3)CC2)cc1,–,–,–,–,–,–,·,·,·
